Screening results (PubChem)
Sampled rows, rich in hits. Any-hit rate of the full collection: about 7.5%.
NPC1 promoter act: activators of NPC1 promoter. Huh7 NPC1 promoter luciferase reporter, 24 h. Potency, µM (highest dose often 9.22 µM), most hits filed as activators. actives 2.4% (n = 320,000). AID 485313; also: nearly all actives have a fitted effect of over 60% in size
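Huh7 reporter cells (NPC1 promoter driving luciferase) are dosed with compound for 24 h at 37 °C, 5% CO2; luciferase detection reagent is then added and luminescence measured after 10 min at ambient temperature.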
KinaseGlo FLuc: counter-screen: inhibitors of Kinase-Glo firefly luciferase. Q27757. Kinase-Glo luciferase, ATP luminescence, 8 min. Potency, µM (top dose mostly 38.3 µM), hits mostly inhibitors. actives 0.28% (n = 200,000). AID 1379; also: nearly all actives have a fitted effect of over 60% in size
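Recombinant Kinase-Glo luciferase, 10 uM ATP (linear range), luciferin; imidazole pH 7.2 / KCl / MgCl2 / Tween / BSA buffer; 8 min RT; luminescence.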
SMN2 splice enh: enhancers of SMN2 splice variant expression; HEK293 SMN2-luciferase splicing reporter, luminescence, 30-36 h; Potency, µM (top dose mostly 46.1 µM), actives largely listed as activators; actives 2.8% (n = 210,000); also: nearly all actives have a fitted effect of over 55% in size
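HEK293 cells carry an SMN2 minigene-luciferase reporter in which exon 7 inclusion puts luciferase in frame. Cells were seeded at 2000 cells/well, attached for 10-12 hours, then exposed to compounds for 30-36 hours at 37C before ONE-Glo luminescence.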
Rab9 promoter act: activators of Rab9 promoter | Potency, µM (titrated, usually from 9.22 µM), actives largely listed as activators | AID 485297 | Huh7 Rab9 promoter-luciferase reporter, luminescence, 24 h | actives 2.8% (n = 320,000); also: nearly all actives have a fitted effect of over 60% in size
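Quantitative HTS format; Huh7 Rab9-luciferase reporter cells (1500/well) receive compound 2 h post-plating, incubate 24 h at 37 °C, then get luciferase reagent for 10 min before luminescence reading.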
FLuc modulator: inhibits or activates purified firefly luciferase, miR-21 counter-screen. P08659. purified FLuc, Km substrates, luminescence inhibition. Potency, µM (series often up to 57.5 µM), usual class: inhibitors. actives 6.9% (n = 360,000); also: nearly all actives have a fitted effect of over 55% in size
Target sequence (P08659 whole entry, looked up): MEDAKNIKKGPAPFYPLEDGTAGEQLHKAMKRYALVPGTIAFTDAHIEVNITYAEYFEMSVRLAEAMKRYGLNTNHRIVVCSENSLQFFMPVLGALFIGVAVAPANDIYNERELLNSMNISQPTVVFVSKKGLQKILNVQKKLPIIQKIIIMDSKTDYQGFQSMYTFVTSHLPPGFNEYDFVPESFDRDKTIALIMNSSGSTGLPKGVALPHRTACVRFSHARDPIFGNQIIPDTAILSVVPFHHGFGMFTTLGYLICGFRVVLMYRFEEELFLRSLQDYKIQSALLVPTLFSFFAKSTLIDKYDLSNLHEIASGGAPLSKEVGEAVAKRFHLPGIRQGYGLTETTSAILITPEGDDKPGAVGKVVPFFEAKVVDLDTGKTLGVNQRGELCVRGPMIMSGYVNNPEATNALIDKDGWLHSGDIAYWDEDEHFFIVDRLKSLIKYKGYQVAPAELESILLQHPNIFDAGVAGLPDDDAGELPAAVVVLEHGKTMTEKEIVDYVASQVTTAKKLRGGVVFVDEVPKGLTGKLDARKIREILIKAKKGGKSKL
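Purified P. pyralis luciferase, 10 nM final, with Km-level 10 uM D-luciferin and 10 uM ATP in 50 mM Tris acetate pH 7.5, 10 mM Mg acetate, 0.01% Tween-20, 0.05% BSA; 6-point qHTS titration about 60 µM downward; luminescence read.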
ELG1 genotox: inducers of genotoxicity in HEK293T ELG1-luciferase cells | HEK293T ELG1-luciferase reporter, luminescence, 16 h | Potency, µM (top dose mostly 46 µM), actives largely listed as activators | actives 1.3% (n = 330,000); also: nearly all actives have a fitted effect of over 60% in size
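DMSO vehicle served as control against compound-treated ELG1-luciferase HEK293T cells; exposure lasted 16 hr at 37 °C and 5% CO2, followed by ONE-Glo luminescence detection after 30 min.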
Hits are given with their value. Calls follow the shape of the dose curve; as a rule, active = well fitted curve in the direction sought with a large enough effect; inconclusive = small, poorly fitted or top-dose-only effect, or another doubt; inactive = no such curve, though single readings can be large; an effect the other way counts as inactive or inconclusive.

For O=C(Nc1cccc2cccnc12)c1ccc2c(c1)OCCO2 the results were NPC1 promoter act inactive, KinaseGlo FLuc inactive, SMN2 splice enh inactive, Rab9 promoter act inconclusive, FLuc modulator 12µM and ELG1 genotox inconclusive.
`COc1ccc(Nc2ncc3c(n2)CCN(Cc2ccc(Br)s2)C3)c(OC)c1` gave FLuc modulator inactive.
`COc1ccccc1NC(=O)CSc1nnc(-c2ccccc2C)o1` gave FLuc modulator inactive.
`O=C(Nc1ccc(Cl)c(Cl)c1)Nc1nccs1` gave NPC1 promoter act inactive, Rab9 promoter act inactive, FLuc modulator 13.5µM and ELG1 genotox inactive.
`O=C(O)COc1ccc(/C=N/NC(=O)c2cn(-c3ccccc3)nc2-c2ccccc2)cc1` gave NPC1 promoter act inactive, Rab9 promoter act inactive, FLuc modulator 4.78µM and ELG1 genotox inactive.
Screening CCOC(=O)c1sc(NC(=O)c2ccccc2)cc1C returned NPC1 promoter act 1.6µM, KinaseGlo FLuc inactive, SMN2 splice enh 11µM, Rab9 promoter act 0.71µM, FLuc modulator 1.1µM and ELG1 genotox 1.3µM.
Screening Cc1cccc(-n2ncc3c(N(C)C4CCCCC4)ncnc32)c1 returned NPC1 promoter act inactive, Rab9 promoter act inactive, FLuc modulator 0.17µM and ELG1 genotox 0.46µM.
C[C@H](CO)N1C[C@H](C)[C@@H](CN(C)S(=O)(=O)c2cn(C)cn2)Oc2c(NS(=O)(=O)c3cccs3)cccc2C1=O was read as ELG1 genotox inactive.
CCN1CCN(Cc2c(O)ccc3c2O/C(=C\c2ccc(C)cc2)C3=O)CC1 was read as NPC1 promoter act inactive, KinaseGlo FLuc inactive, SMN2 splice enh inactive, Rab9 promoter act inactive, FLuc modulator inconclusive and ELG1 genotox inactive.
Screening Cc1ccc(CNC(=O)CCCCCn2c(=O)c3sccc3n(CC(=O)C(C)(C)C)c2=O)cc1 returned SMN2 splice enh inactive and FLuc modulator inconclusive.
COc1ccc([C@@H]2CNC(=O)C2)cc1OC1CCCC1 was read as KinaseGlo FLuc inactive and SMN2 splice enh inactive.
`O=C(Nc1ccccc1C(=O)Nc1ccccc1C(=O)O)c1ccccc1` gave NPC1 promoter act inactive, Rab9 promoter act inactive, FLuc modulator 15µM and ELG1 genotox inactive.
Cc1cc(C=C2C(=O)c3ccccc3C2=O)c(C)n1-c1cccc(C(=O)O)c1 was read as NPC1 promoter act inactive, KinaseGlo FLuc inactive, SMN2 splice enh inactive, Rab9 promoter act 2.51µM, FLuc modulator 4.78µM and ELG1 genotox inactive.
Nc1nonc1C(=O)N/N=C/c1ccc(-c2ccc(Cl)c(C(=O)O)c2)o1 was read as NPC1 promoter act inactive, KinaseGlo FLuc inactive, SMN2 splice enh inactive, Rab9 promoter act inactive, FLuc modulator inconclusive and ELG1 genotox inactive.
`CCS(=O)(=O)Nc1ccc(-c2nc3cccnc3s2)cc1` gave NPC1 promoter act 0.79µM, Rab9 promoter act 0.71µM, FLuc modulator 1.7µM and ELG1 genotox inconclusive.
For COc1ccc(C(=O)Oc2ccc(/C=N/Nc3ccc(Cl)c(C(=O)O)c3)cc2OC)cc1 the results were NPC1 promoter act inconclusive, Rab9 promoter act inconclusive, FLuc modulator inconclusive and ELG1 genotox inactive.
`CCCn1cnc2c(sc3nc4c(cc32)CSC(C)(C)C4)c1=O` gave NPC1 promoter act 2.8µM, KinaseGlo FLuc inactive, SMN2 splice enh 13µM, Rab9 promoter act 1.6µM, FLuc modulator inconclusive and ELG1 genotox 4.6µM.
Screening Cc1nc2ccccc2cc1OCc1ccccc1 returned NPC1 promoter act inactive, KinaseGlo FLuc inactive, SMN2 splice enh inactive, Rab9 promoter act inactive, FLuc modulator 16.9µM and ELG1 genotox inactive.
Screening CCCn1c(=S)[nH]c2sc3c(c2c1=O)CCCC3 returned NPC1 promoter act inactive, Rab9 promoter act inactive, FLuc modulator 15.1µM and ELG1 genotox inactive.
CC(C)c1ccc(NC(=O)Nc2cnccn2)cc1 was read as NPC1 promoter act inconclusive, Rab9 promoter act inconclusive, FLuc modulator 6.7µM and ELG1 genotox inconclusive.
COc1ccc(Nc2nc3ccccc3n2C)cc1 was read as NPC1 promoter act 2.5µM, Rab9 promoter act 3.2µM, FLuc modulator 15µM and ELG1 genotox inactive.
O=C(c1cccc(Br)c1)c1coc2ccc(O)cc12 was read as NPC1 promoter act inconclusive, Rab9 promoter act inconclusive, FLuc modulator 3µM and ELG1 genotox inconclusive.
`CCCC(=O)Nc1ccccc1NC(=O)c1ccc(OCC)cc1` gave NPC1 promoter act inactive, KinaseGlo FLuc inactive, SMN2 splice enh inactive, Rab9 promoter act inactive, FLuc modulator inactive and ELG1 genotox inactive.
For CCOc1ccccc1-n1c(SCC(=O)Nc2ccccc2C(=O)O)nc2ccccc2c1=O the results were NPC1 promoter act inconclusive, Rab9 promoter act inconclusive, FLuc modulator 12µM and ELG1 genotox inactive.
`O=C(c1cc(-c2cccc(O)c2)on1)N1CCCC1` gave NPC1 promoter act inconclusive, Rab9 promoter act inconclusive, FLuc modulator 6µM and ELG1 genotox 7.3µM.
`Cc1ccc(C(=O)Nc2cccc(C(=O)NCc3ccco3)c2)cc1` gave NPC1 promoter act inconclusive, KinaseGlo FLuc inactive, SMN2 splice enh inconclusive, Rab9 promoter act inactive, FLuc modulator 12µM and ELG1 genotox inactive.
For Cc1ccc(CNC(=O)c2sc3nc(-c4ccccc4)cn3c2C)cc1 the results were FLuc modulator inactive.
Screening O=C(NCCc1ccccc1)c1ccncc1 returned NPC1 promoter act inactive, KinaseGlo FLuc inactive, SMN2 splice enh inactive, Rab9 promoter act 3.5µM, FLuc modulator inconclusive and ELG1 genotox inconclusive.
`O=C(NNC(=O)c1cc(-c2ccccc2)nc2ccccc12)Nc1cccc(Cl)c1` gave NPC1 promoter act inactive, KinaseGlo FLuc inactive, SMN2 splice enh inactive, Rab9 promoter act inactive, FLuc modulator inconclusive and ELG1 genotox inactive.
`COc1ccc(C(=O)N/N=C/c2ccc3cccc(OCc4ccccc4)c3n2)cc1` gave NPC1 promoter act inactive, KinaseGlo FLuc inactive, SMN2 splice enh inactive, Rab9 promoter act inactive, FLuc modulator 1.5µM and ELG1 genotox inactive.
Cc1cc(=O)[nH]c(SCCCOc2ccccc2Cl)n1 was read as NPC1 promoter act inactive, KinaseGlo FLuc inactive, SMN2 splice enh inactive, Rab9 promoter act inactive, FLuc modulator 24µM and ELG1 genotox inactive.
`C/C(CC(=O)Nc1ccccn1)=N\NC(=O)c1ccccc1O` gave NPC1 promoter act inactive, Rab9 promoter act inactive, FLuc modulator 16.9µM and ELG1 genotox 16.4µM.
For Cc1ccc2[nH]c3c(NCCN4CCOCC4)ncnc3c2c1 the results were NPC1 promoter act inactive, KinaseGlo FLuc inactive, SMN2 splice enh inactive, Rab9 promoter act inactive, FLuc modulator inconclusive and ELG1 genotox inactive.
`C(=N\Nc1ccccn1)/c1c[nH]c2ccccc12` gave NPC1 promoter act inactive, Rab9 promoter act inactive, FLuc modulator 15µM and ELG1 genotox inconclusive.
